From PubChem
In the library only some 2.6% were active in any assay of this set; here they are far more common.
A3A deaminase: inhibitors of human APOBEC3A DNA deaminase | recombinant A3A, FAM/TAMRA ssDNA deamination fluorescence | inhibition, % at 20 µM | hit rate 0.41% among 330,000;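 active = at least 40% inhibition at 20 µM here, with at most 30% in a related deaminase screen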
Target sequence (P31941 whole entry, looked up): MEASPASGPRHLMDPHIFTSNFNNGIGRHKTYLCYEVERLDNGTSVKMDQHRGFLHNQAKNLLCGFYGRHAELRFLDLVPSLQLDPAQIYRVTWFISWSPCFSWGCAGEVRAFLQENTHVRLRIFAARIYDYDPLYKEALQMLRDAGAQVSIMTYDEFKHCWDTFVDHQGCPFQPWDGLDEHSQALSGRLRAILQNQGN
PABP polyA inh: PABP-poly(A) binding inhibition. P11940. PABP-poly(A) RNA binding, fluorescence polarization. calls only at 35 µM. hit rate 1% among 290,000. AID 2014;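 note: calls also rest on retests at 20 µM and on dose response follow-up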
PHOSPHO1 inh: PHOSPHO1 (human) inhibition; inhibition, % at 13.3 µM; hit rate 1.1% among 290,000; recombinant PHOSPHO1, absorbance phosphatase assay; Q8TCT1; AID 1565; in the data active = inhibition above about 60%
PABP1 MLLE inh: blocks PAM2 peptide binding to the PABP1 MLLE domain. GST-MLLE / FITC-PAM2 fluorescence polarization. inhibition, % at 20 µM. hit rate 0.36% among 360,000. AID 588489; in the data active = inhibition above about 35%, passing the limit was not always enough
APOBEC3G inh: inhibitors of human APOBEC3G DNA deaminase; Q9HC16; recombinant A3G, ssDNA deamination FAM/TAMRA fluorescence; inhibition, % at 20 µM; hit rate 0.28% among 330,000; AID 493012;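 active = inhibition of at least 40% at 20 µM, with no more than 30% in the related APOBEC3A deaminase screen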
eIF4H inh: inhibitors of RNA binding by human eIF4H. Q15056. eIF4H fluorescence polarization binding assay. inhibition, % at 35 µM. hit rate 0.94% among 290,000. AID 2012;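 note: calls also rest on retests at 20 µM and on dose response follow-up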
Each line names hits and unclear results; the compound was inactive in the other large screens. Unless noted, the rule behind the calls is not given here.

COc1ccc(NC(=O)c2ccc3c(c2)S(=O)(=O)c2ccccc2C3=O)cc1	none (no result: PABP polyA inh, PHOSPHO1 inh, eIF4H inh)
COc1ccc(S(=O)(=O)N2CCOCC2)cc1NC(=O)CSc1n[nH]c(C(C)C)n1	PHOSPHO1 inh 63
Nc1cccc2cnccc12	eIF4H inh 88
c1ccc(-c2nc(Sc3ncnc4c3cnn4-c3ccccc3)n[nH]2)cc1	PHOSPHO1 inh 87 (no result: PABP1 MLLE inh)
COc1ccc(OC)c(-n2c(-c3cnccn3)n[nH]c2=S)c1	PHOSPHO1 inh 84
CN1C[C@@H]2[C@@H]3C(=O)N(Cc4ccccc4)C(=O)[C@@H]3[C@](Cc3ccccc3)(C1=O)N2C(=O)c1ccc(Cl)cc1	none (no result: A3A deaminase, PABP polyA inh, PHOSPHO1 inh, APOBEC3G inh, eIF4H inh)
O=C(COC(=O)CCOc1ccccc1)NCc1ccco1	PABP polyA inh active, eIF4H inh 94
O=C(CCc1nc2ccccc2c(=O)[nH]1)NCc1ccco1	none
CCOc1cc(C=NNC(=O)N(c2ccccc2)c2ccccc2)ccc1O	none (no result: A3A deaminase, PABP polyA inh, PHOSPHO1 inh, APOBEC3G inh, eIF4H inh)
O=C(Cn1c(SCc2ccccc2)nc2ccccc21)N1CCOCC1	PHOSPHO1 inh 62.3
COc1cc(C(=O)CSc2nnc(-c3ccc(O)cc3)n2CC2CCCO2)ccc1NC(C)=O (stereo unspecified)	PHOSPHO1 inh 79
Cc1ccc(C(=O)CCC(=O)OCC(=O)N(CC(C)C)c2c(N)n(Cc3ccccc3)c(=O)[nH]c2=O)cc1	none (no result: PABP polyA inh, PHOSPHO1 inh, eIF4H inh)
COc1ccc(/C(C)=N/NC(=O)CN(c2ccc(OC)cc2)S(=O)(=O)c2ccccc2)cc1	none
Nc1c(-c2ccccc2)cnn1-c1cccc([N+](=O)[O-])c1	PHOSPHO1 inh 64.6
Cc1cc(C(=O)Nc2sccc2C#N)c2ccccc2n1	PABP polyA inh active
CC(=O)c1c(C)[nH]c(=S)c(C#N)c1-c1ccc(Cl)cc1	none
Cc1ccc2c(c1)N(C(=O)c1ccco1)C(C)(C)c1ssc(=S)c1-2	PABP polyA inh active, eIF4H inh active
Cc1ccc(CSc2ncnc3c2cnn3-c2ccccc2)cc1	none
O=C(O)COc1ccc(/C=N/NC(=O)c2ccc(-c3csc(Nc4ccc(Cl)cc4)n3)cc2)cc1	eIF4H inh 98 (no result: A3A deaminase, APOBEC3G inh)
CCn1c(SCC(=O)Nc2nccs2)nnc1-c1ccc(S(=O)(=O)N2CCCCCC2)cc1	none
Clc1ccc(OCc2nnc(SCc3nc4ccccc4[nH]3)n2Cc2ccco2)cc1	PHOSPHO1 inh 74
NCCCC[C@H]1NC(=O)[C@H](CCC(=O)O)NC(=O)c2cc([N+](=O)[O-])cc(I)c2OCC[C@@H](C(N)=O)NC1=O	none (no result: PABP1 MLLE inh)
O=C(NCc1cccc(Cl)c1)c1ccc(-n2cncn2)c2ccoc12	none (no result: A3A deaminase, PABP polyA inh, PHOSPHO1 inh, APOBEC3G inh, eIF4H inh)
O=[N+]([O-])c1ccc(Sc2ccccc2Cl)nc1	PHOSPHO1 inh 97
CCOc1ccccc1C(=O)Oc1ccc2ccc(=O)oc2c1	none
Cn1c(SCC(=O)N2CCCC2)nc2ccccc21	eIF4H inh active
Cn1c(C(=O)N[C@@H](C(=O)O)c2ccccc2)cc2cc(Cl)ccc21	PABP polyA inh active
CS(=O)(=O)c1ccc(NC(=O)CCCc2nc3ccccc3c(=O)[nH]2)cc1	none (no result: PABP polyA inh, PHOSPHO1 inh, eIF4H inh)
O=C1NN(c2ccc(Cl)c(Cl)c2)C(=O)/C1=C/c1ccc(-c2ccccc2C(=O)O)o1	PABP polyA inh active, eIF4H inh 40.0
CCCc1cc(=O)[nH]c(SCC(=O)Nc2cc(S(=O)(=O)N3CCCCC3)ccc2C)n1	none (no result: PABP polyA inh, PHOSPHO1 inh, eIF4H inh)
CCOC(=O)C1=C(C)N=c2s/c(=C/c3ccc(OCC(=O)O)cc3)c(=O)n2C1c1ccc(SC)cc1 (stereo unspecified)	PABP polyA inh active, eIF4H inh 63
CCC(=O)Nc1ccc(C(=O)CSc2nnc(-c3ccc(O)cc3)n2CC2CCCO2)cc1 (stereo unspecified)	none
CC(C)Oc1ccc(CC(=O)NNC(=S)Nc2ccccc2)cc1	none
O=C1/C(=C/c2ccc(Cl)cc2)SC(=S)N1CCC(=O)N1CCCCC1CCO (stereo unspecified)	none
Nc1ccc2oc(-c3ccccn3)nc2c1	none
O=c1cc(O)c2sc(Nc3ccc(F)c(Cl)c3)nc2[nH]1	none
c1ccc2c(c1)CCCN2c1nc2ccccc2n2cnnc12	PABP polyA inh active, eIF4H inh 80.4
Cc1cc(C(=O)CSc2nnnn2-c2ccccc2)c(C)n1CC1CCCO1 (stereo unspecified)	none
COC(=O)c1[nH]c2ccccc2c1NC(=O)CN1CCCCCC1	PHOSPHO1 inh 65.3
Cn1c(SCC(=O)Nc2ccc3[nH]c(=O)[nH]c3c2)nnc1-c1ccccc1	none
CC1(C)CC(=O)C(Sc2nnc(-c3ccc(NS(C)(=O)=O)cc3)n2Cc2ccco2)C(=O)C1	PHOSPHO1 inh 96
COc1ccc(C2CC(c3cccs3)=Nc3ccccc3S2)cc1 (stereo unspecified)	PABP1 MLLE inh 51
Cc1sc2nc(SCC(=O)NCc3ccco3)[nH]c(=O)c2c1C	none
CC(=O)Nc1cccc(/C(C)=N/NC(=O)c2ccc(O)cc2)c1	eIF4H inh active
COc1ccc2c(c1)c(=O)oc1c(C)c(OCc3cc(C(=O)O)oc3C)ccc12	PABP polyA inh active
Cc1ccc(C)c(OCc2cc(C(=O)N(C)Cc3nccs3)no2)c1	none
CC(C)(C)OC(=O)NC(CNCc1ccccc1)Cc1ccccc1 (stereo unspecified)	none (no result: PABP polyA inh, PHOSPHO1 inh, eIF4H inh)
CCn1cc(C(=O)NCC(OC)OC)c(=O)c2cc(S(=O)(=O)N3CCCC3)ccc21	none
O=c1[nH]c(CSc2nnc(COc3ccccc3)n2-c2ccccc2)nc2ccccc12	PHOSPHO1 inh 61
CCN(CC)S(=O)(=O)c1ccc(N2CCOCC2)c(NC(=O)CCC2CCCCC2)c1	PABP1 MLLE inh 39
CCC(=O)Nc1ccc(Cl)c(NC(=S)NC(=O)COc2ccccc2)c1	PABP1 MLLE inh 39
COc1cc(/C=N/n2c(-c3ccccc3)n[nH]c2=S)ccc1O	PHOSPHO1 inh 103
O=[N+]([O-])c1cccc(C(=S)N2CCN(c3ccc(F)cc3)CC2)c1	PABP1 MLLE inh 76
Cc1ccc(-c2cc(C(=O)N/N=C/c3ccc([N+](=O)[O-])o3)c3ccccc3n2)o1	PABP polyA inh active, eIF4H inh 76
O=C(NCc1ccccn1)/C(=C/c1ccco1)NC(=O)c1ccccc1	PABP polyA inh active, eIF4H inh 82
COCCCn1c(=NC(C)=O)c(C#N)cc2c(=O)n3cccc(C)c3nc21	PABP polyA inh active, eIF4H inh 107
O=C(NNC(=S)NC(=O)c1ccco1)c1ccc(NC(=O)c2ccccc2)cc1	PHOSPHO1 inh 71
COc1cc(/C=C/CNC[C@H]2O[C@@H](n3cc(C)c(=O)[nH]c3=O)C[C@@H]2O)ccc1O	none (no result: A3A deaminase, PABP polyA inh, PHOSPHO1 inh, APOBEC3G inh, eIF4H inh)
Cc1ccc(NC(=O)CN2CC(C)SC2=NC2CCCCC2)cc1 (stereo unspecified)	PHOSPHO1 inh 74
Cc1ccccc1SCC(=O)NC1CCOC1=O (stereo unspecified)	PABP1 MLLE inh 40
